From PubChem BioAssay (Tox21)
Several values for one entry are separate records, joined by “and”; a condition that tells them apart may be missing. Equal values may be shown once. Results filed as inconclusive are left out. Some structures have more than one record in an assay (separate samples or runs), and their calls can disagree. Activity calls are given as the source filed them. Calls follow the shape of the dose curve; as a rule, active = well fitted cell-killing curve with a large enough effect in the repeat runs; inconclusive = weak or mixed curves, or effect the other way; inactive = flat fitted curve, though single readings scatter.

Test: qHTS assay to identify small molecule antagonists of the retinoid acid receptor (RAR) signaling pathway - cell viability counter screen (AID 1159551); also: nearly all actives have a fitted effect of over 35% in size
Settings: C3RL4 cells viability, ATP luminescence (CellTiter-Glo), 6 h; series mostly up to 92.4 µM; activity change, negative = cytotoxicity: at the top concentration
Source text: U.S. Tox21 Program National Center for Advancing Translational Sciences [NCATS] NIH Chemical Genomics Center [NCGC] U.S. Environmental Protection Agency [EPA] National Institutes of Environmental Health Sciences [NIEHS] National Toxicology Program [NTP] U.S. Food and Drug Administration [FDA] Tox21 Assay Overview: All-trans Retinoic acid (atRA) is the potent natural metabolite of retinol and plays an important role in normal embryonic development and maintenance of cellular phenotype in adult animals. atRA is the activating ligand for the retinoic acid receptors (RARs) which form heterodimers with retinoid X receptors (RXRs) on the retinoic acid response element (RARE). Through activation of the RAR/RXRs nuclear receptors, atRA regulates the transcription of a large number of protein-coding genes and regulatory RNAs. Intracellular levels of atRA are controlled by the retinol signaling pathway (RSP) that regulates the biosynthesis and catabolism of atRA to maintain physiological levels. Chemicals that interfere with the RSP can cause abnormal intracellular levels of atRA and therefore are potential developmental toxicants. To assess compounds for the potential adverse effect on embryonic development through interfering with retinol signaling, a cell-based RARE luciferase reporter gene assay was used. C3RL4 cell line (OARSA/CFSAN/FDA, Laurel, MD) was used to screen Tox21 10K compound library for identifying inhibitors of the RSP. Also cytotoxicity was assessed by determining the viability of cells based on the quantitation of ATP.
Tox21 Assay Protocol Summary: C3RL4 cells were seeded at 1,000/well in 4 uL of assay medium into white solid 1,536-well tissue culture plates (Greiner Bio-One North America Inc. Monroe, NC) using a Multidrop Combi (Thermo Scientific, Waltham, MA) dispenser. After incubation at 37 C and 5% CO2 for an overnight, 23 nL of compounds dissolved in DMSO, positive control or DMSO only were transferred by a Pintool station (Kalypsys, San Diego, CA). One ul of 1 uM (final concentration) of Retinol was added right after the compound addition by using a Flying Reagent Dispenser (FRD) (Aurora Discovery, San Diego, CA). After 6 hr incubation at 37 C and 5% CO2, 5 uL of CellTiter-Glo reagent (Promega Corporation, Madison, WI) was added to each assay plate using an FRD. Luminescence was quantified on a ViewLux plate reader (PerkinElmer, Waltham, MA) after 30 min incubation at room temperature.
% is scaled to controls: 0 for no effect and ±100 for the full control effect; potency is read from the fitted curve at half-maximal effect.

Row | SMILES | Potency | activity change, negative = cytotoxicity
1 | CN(C)C(=S)SSC(=S)N(C)C | 67.6 µM (active) | –
2 | CCOP(=S)(OCC)SC(CCl)N1C(=O)c2ccccc2C1=O (stereo not given) | – | -1.72% (inactive)
3 | CC(C)=CCN1CC[C@@]2(C)c3cc(O)ccc3C[C@@H]1[C@@H]2C | – | -0.681% (inactive)
4 | c1cc[n+]2c(c1)-c1cccc[n+]1CC2 | – | 0.573% [at 42.5 µM] (inactive)
5 | C[C@]12CC[C@H]3[C@@H](CCC4=CC(=O)CC[C@@H]43)[C@@H]1CC[C@@H]2OC(=O)CCc1ccco1 | – | -0.822% [at 42.5 µM] (inactive)
6 | CCC[CH2][Sn]([CH2]CCC)([O]C(C)=O)[O]C(C)=O | – | -4.28% (inactive)
7 | [C-]1=CC=CC1.[Cl][Zr+2][Cl].c1cc[cH-]c1 | – | -0.127% (inactive)
8 | N#Cc1ccc(N(CC(N)=O)CC(F)(F)F)cc1C(F)(F)F | – | -0.271% (inactive)
9 | [Cl][Hg][c]1ccccc1 | 17.2 µM (active) | –
10 | O=C1C(Cl)=C(Cl)C(=O)C(Cl)=C1Cl | 60.9 µM (active) and inactive | –
11 | ClSC(Cl)(Cl)Cl | – | 3.35% (inactive)
12 | CCOC(=O)CCN(SN(C)C(=O)Oc1cccc2c1OC(C)(C)C2)C(C)C | – | 2.43% (inactive)
13 | O=Cc1ccccc1 | – | -0.0645% (inactive)
14 | [O]=[Cr](=[O])([OH])[O][Cr](=[O])(=[O])[OH] | 17.4 µM (active) and 27.3 µM (active) | –
15 | CSC(=O)c1c(C(F)F)nc(C(F)(F)F)c(C(=O)SC)c1CC(C)C | – | -1.02% (inactive)
16 | CCOP(=S)(NC(C)C)Oc1ccccc1C(=O)OC(C)C (stereo not given) | – | -5.97% (inactive)
17 | CC(C)NCC(O)c1ccccc1Cl (stereo not given) | – | 0.288% [at 42.5 µM] (inactive)
18 | Cc1cccc(Cc2cnc[nH]2)c1C | – | 0.301% [at 42.5 µM] (inactive)
19 | CC1(C)[C@H](/C=C2\CCSC2=O)[C@@H]1C(=O)OCc1coc(Cc2ccccc2)c1 | – | -2.66% (inactive)
20 | CC(C)c1c(CN(C)C(C)Cc2ccccc2)n(C)n(-c2ccccc2)c1=O (stereo not given) | – | 0.636% [at 42.5 µM] (inactive)

Row | SMILES | Potency | activity change, negative = cytotoxicity
21 | [Cl-].[Cl-].[Cl-].[Yb+3] | – | -4.48% (inactive)
22 | CN1C(=O)[C@@H](NC(=O)c2cc3ccccc3[nH]2)N=C(c2ccccc2)c2ccccc21 | – | -2.23% [at 42.5 µM] (inactive)
23 | O.O.O.O.O.O.O=S(=O)([O-])[O-].[Ni+2] | – | -2.41% [at 42.5 µM] (inactive)
24 | CCN(CC)C(=O)N[C@@H]1C=C2c3cccc4[nH]cc(c34)C[C@@H]2N(C)C1 | – | 0.218% [at 42.5 µM] (inactive)
25 | Nc1cc(Cl)ccc1Cl | – | 1.89% (inactive)
26 | CCO/N=C(\CC)C1=C(O)CC(c2c(C)cc(C)cc2C)CC1=O (stereo not given) | – | 0.714% (inactive)
27 | O=C1C2(Cl)C3(Cl)C4(Cl)C(Cl)(Cl)C5(Cl)C3(Cl)C1(Cl)C5(Cl)C24Cl (stereo not given) | 47.8 µM (active) | –
28 | O=[N+]([O-])c1cc(C(F)(F)F)c(Cl)c([N+](=O)[O-])c1Nc1ncc(C(F)(F)F)cc1Cl | 54.5 µM (active) | –
29 | O=NN(CCO)CCO | – | 0.0145% (inactive)
30 | O=C(CCCCl)c1ccc(F)cc1 | – | 1.63% [at 42.5 µM] (inactive)
31 | Oc1ccc2[nH]cc(CCCCN3CC=C(c4ccccc4)CC3)c2c1 | – | -5.58% [at 42.5 µM] (inactive)
32 | C=Cc1cccc(CCl)c1 | – | 0.735% [at 240 µM] (inactive)
33 | C#CC1(O)CCCCC1 | – | -0.927% (inactive)
34 | Brc1ccc(Oc2ccc(Br)cc2Br)c(Br)c1 | – | 1.12% (inactive)
35 | CCC[CH2][Sn]([CH2]CCC)([CH2]CCC)[CH2]CCC | 43.3 µM (active) | –
36 | C[N+]1(C)[C@@H]2CC[C@H]1CC(OC(=O)C(CO)c1ccccc1)C2 (stereo not given in full) | – | -0.481% [at 42.5 µM] (inactive)
37 | Clc1cc(Cl)c(-c2cc(Cl)c(Cl)cc2Cl)cc1Cl | – | 0.988% [at 42.5 µM] (inactive)
38 | Cc1c([N+](=O)[O-])cc2c(c1[N+](=O)[O-])C(C)(C)CC2(C)C | – | -2.65% (inactive)
39 | CCCCN(CCCC)C(=S)S | – | -0.953% (inactive)
40 | O=C(N[C@H]1N=C(c2ccccc2F)c2cccc3c2N(CC3)C1=O)c1cc2ccccc2[nH]1 | – | 0.271% [at 42.5 µM] (inactive)
